Source: the supplement of paper PMC10338343
± gives the standard deviation.

System: MILI (PIWIL2) piRISC loaded with L1MC piRNA (26 nt)
Assay: pre-steady-state target cleavage rate (min^-1); guide: L1MC piRNA 5'p-UAACUAAAUACUAUGCAAGCUGUAGG; MIWI and MILI are mouse PIWI proteins and EfPiwi is from a freshwater sponge; tags in brackets are library labels; higher = faster piRNA-guided slicing of the target
Settings: auxiliary factor: 500 nM mouse GTSF1
Summary of the method: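 A transcribed, DNA-blocked target RNA library (0.1 nM) and 1 nM active affinity-purified piRISC bearing one synthetic guide were incubated in HEPES–potassium acetate buffer at 33 °C for 0–8 or 0–960 min, either with or without 500 nM GTSF1 partner protein. Uncleaved targets were sequenced, normalised to depth and to weakly complementary targets, and pooled over three trials, with k3 capped at 0.0001 min^-1. The pre-steady-state cleavage rate was derived with a burst-and-steady-state fit.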

Sequence	pre-steady-state target cleavage rate
UCCUGGAUGAGCUUGCAUAGUAUUUUCUUA	0.0122 ± 0.0069
UCCUGGUACAGCUUGCAUUGUAUUUAGAAA	0.0202 ± 0.0075
UCCUGGAUGUCGAACGUAUGUAUUUAGUAUA	< 0.0001
UCCUGGUACAGCUUGCAUAGUAAUUAGAAA	0.0664 ± 0.018
UCCUCCUACAGCUUGCUAAGUAUUUAGAAA	0.0796 ± 0.016
UCCUGGAUGUCCUUGCAUAGUAAAUAGUAA	0.00932 ± 0.0037
UCCUGGAACAGCUUGCAUAGAAUUUUGUUA	0.0296 ± 0.01
UCCUGGAUGUCCUUGCAUAGUAUUAGUUA	0.0068 ± 0.004
UCCUGGAUGUCGAUGCAUAGUAAUAAGUUA	0.00446 ± 0.0033
UCCUGGUACAGCAAGCAUAGUAUUUAGAAA	0.104 ± 0.031
UCCUGGAUGUCGAUGCAUACUAUUUAGUUA	0.0178 ± 0.0056
UCCUGGAUGUGCUUGCAUAGAAUAUAGUUA	0.00814 ± 0.0043
UCCUGGAUGUCCUUGCUUAGUAUUAAGUUA	0.0115 ± 0.0047
UCCUGGUACAGCUUGGAUUGUAUUUAGUUA	0.0395 ± 0.013
UCCUGGUACAGCUUGCAUAGUUUUUACUUA	0.0154 ± 0.008
UCCUGGAACAGCUUGGAUAGAAUUUAGUUA	0.0521 ± 0.013
UCCUGGUACAGCUUGCAUAGUAUUAUGAAA	0.00782 ± 0.0056
UCCUGGAUCAGCUUGCAUAGAAAUUAGUUA	0.0245 ± 0.0096

Sequence	pre-steady-state target cleavage rate
UCCUGGUACAGCUUGCAAAGUAUUUACAAA	0.0115 ± 0.0055
UCCUGGAUCAGGUUGCAUAGUAUUUACAAA	0.0312 ± 0.011
UCCUCCUACAGCUACGAUAGUAUUUAGUAA	0.174 ± 0.024
UCCUGCUACAGCAACCAUAGUAUUUAGAAA	0.102 ± 0.03
UCCUGGAUGUGCUUGCAUAGUAUUUAGGUA	0.0373 ± 0.011
UCCUGCUACAGCUUGCAUAGAUUUUAGUUA	0.0475 ± 0.0083
UCCUGGAACACCUUGCAUAGUAUUUACAAA	0.071 ± 0.02
UCCUGGAUGUCGUAGCAUAGUAAUUAGUUA	0.0159 ± 0.0054
UCCUGGAUCAGCAACCAUAGUAUUUAGUAA	0.0962 ± 0.012
UCCUGGAUGUCGAUGCAUAGUAUUUAUUA	0.00695 ± 0.0047
UCCUGGAUGUCCUUGCUUAGAAUUUAGUUA	0.00442 ± 0.004
UCCUGGAUGUCCUUGCUAAGUAUUUAGUAA	0.0128 ± 0.006
UCCUCCUACAGCUUGCAUAGAUUUUACAAA	0.0174 ± 0.0071
UCCUGGAUCAGCUUGCAUACUAUUUACAAA	0.0104 ± 0.0042
UCCUGGUACAGCUUGCUUAGUAUUUACUUA	0.191 ± 0.038
UCCUCCUACAGCUAGCAUAGUAUUUUGUUA	0.151 ± 0.019
UCCUGGAUGACCUUGCAUAGUAUUUUGUUA	0.0852 ± 0.023
UCCUGGAUCAGCUUGGUUAGUAUUUAGAAA	0.0485 ± 0.016

Same assay, conditions: auxiliary factor: none (no GTSF1)

Sequence	pre-steady-state target cleavage rate
UCCUGGAUGUCGAACGUUAGUUAUUUAGUUA	< 0.0001
UCCUGGAUGUCGAUGCAUACUAUUUAGAUA	< 0.0001
UCCUGGAUGUCGUUGCAUAGUGAUUUAGUUA	0.0042 ± 0.0032
UCCUGGAUGUCGAACGUAAGUAAUUAGUUA	< 0.0001
